From PubChem BioAssay

The molecules below were run against NADPH oxidase 4 (Homo sapiens) (UniProt Q9NPH5) (assay: NOX4-dependent H2O2 signal modulators, primary screen, NOX inhibitor project, cell-based, HEK293-NOX4, tetracycline-induced, Amplex Red fluorescence (AID 1160)). Details: 45 min, higher = more signal, called active from +8 up or from −8 down.
NADPH oxidase 4 (Homo sapiens), sequence (Q9NPH5 whole entry, looked up): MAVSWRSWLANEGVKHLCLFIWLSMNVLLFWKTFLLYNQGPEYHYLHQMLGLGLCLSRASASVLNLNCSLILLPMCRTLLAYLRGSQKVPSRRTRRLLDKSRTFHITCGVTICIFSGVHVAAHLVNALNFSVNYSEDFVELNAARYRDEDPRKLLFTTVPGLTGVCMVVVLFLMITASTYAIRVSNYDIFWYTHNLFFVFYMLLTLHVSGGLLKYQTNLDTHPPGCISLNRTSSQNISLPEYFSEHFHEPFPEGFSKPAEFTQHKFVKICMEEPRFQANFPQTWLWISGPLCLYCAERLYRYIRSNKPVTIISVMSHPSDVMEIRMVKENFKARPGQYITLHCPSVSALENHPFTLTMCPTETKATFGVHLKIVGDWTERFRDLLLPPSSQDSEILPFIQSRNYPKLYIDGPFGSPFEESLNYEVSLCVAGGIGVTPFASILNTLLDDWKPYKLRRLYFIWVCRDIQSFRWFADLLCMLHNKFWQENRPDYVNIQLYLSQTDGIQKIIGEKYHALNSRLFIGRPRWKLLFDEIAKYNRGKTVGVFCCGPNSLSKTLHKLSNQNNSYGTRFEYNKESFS

z-score, inactive:
CN1C(=O)[C@]2(CCC(=O)OC(C)(C)C)N=C(c3ccc(OCCCO)cc3)O[C@@H]2c2ccccc21 -0.534
CC(c1ccccc1)C(O)C1C=CC2C(=O)N(c3ccccc3)C(=O)C2N1Nc1ccc(C#N)cc1 (stereo unspecified) -4.04
COCCOC(=O)N1C(=O)[C@@]2(c3cc(C#CCCO)ccc31)[C@H](C(=O)N1CCN(c3ncccn3)CC1)[C@H]1C(=O)O[C@H](c3ccccc3)[C@H](c3ccccc3)N1[C@@H]2c1ccc(O)cc1 1.21
C#CCN(C/C=C/c1ccccc1)[C@H](CO[Si](C)(C)C(C)(C)C)c1ccccc1 0.447
NCCCC[C@@H]1NC(=O)[C@H]2C[C@@H](C(=O)O)[C@@H](c3cccc(OCCO)c3)N2C1=O 0.834
[N-]=[N+]=NCc1ccccc1C[C@]1(C(=O)N2CCCCC2)N=C(c2ccc(OCCCO)cc2)O[C@H]1c1ccccc1 -0.0602
CCCCC(=C=CC[C@H](O)c1ccc(OCCO)cc1)C[C@H](O)c1ccccn1 0.364
CN(C)C(=O)[C@@]1(CCS(=O)(=O)c2ccccc2)N=C(c2ccc(OCCCO)cc2)O[C@H]1c1ccccc1N=[N+]=[N-] -0.478
[N-]=[N+]=NCc1ccccc1[C@@H]1OC(c2ccc(OCCCO)cc2)=N[C@]1(Cc1ccccc1)C(=O)NCc1ccccc1 1.15
O=C(NCCO)C1=C[C@H](Oc2ccccc2I)[C@@H](O)[C@H](NCc2ccc(F)cc2)C1 -0.89
COc1ccc([Si](C)(C)[C@@H]2[C@@H](CC(=O)N(CCO)Cc3ccccc3)O[C@]3(C(=O)N(Cc4ccc(N5CCC5=O)cc4)c4ccccc43)[C@H]2C)cc1 1.41
O=C1NC(=O)C2C1C=CC(C(O)c1cccc(O)c1)N2Nc1ccc(Cl)cc1Cl (stereo unspecified) -5.3
CC(C)C[C@@H]1NC(=O)C([C@@H](C)OCc2ccccc2)NC(=O)[C@@]23C(=O)N[C@@H](Cc4ccccc4)C2[C@H](C)[C@@]2(C)O[C@H]2C3/C=C/CC/C=C/CNC1=O (stereo partly specified) 0.98
COc1ccc([Si](C)(C)[C@H]2[C@H](CCO)O[C@@]3(C(=O)N(Cc4ccc(N5CCOC5=O)cc4)c4ccccc43)[C@@H]2C)cc1 1.75
COc1ccc(CCNC(=O)[C@@]2(Sc3ccc(C)cc3)CC(=O)N(Cc3cc(C(F)(F)F)cc(C(F)(F)F)c3)[C@@H]2c2ccc(CO)cc2)cc1 0.539
CCCCC(O)C1C=CC2C(=O)NC(=O)C2N1Nc1ccc(Cl)cc1Cl (stereo unspecified) -5.64
CO[C@H]1O[C@H](CO)[C@@H](OC(=O)Nc2ccc3c(c2)OCO3)[C@@H]2OC(=O)[C@@H](Cc3ccccc3)C/C=C/C[C@H](Cc3ccccc3)C(=O)O[C@@H]12 -0.162
CN(C)C(=O)[C@]1(Cc2ccccc2CN=[N+]=[N-])N=C(c2ccc(OCCCO)cc2)O[C@@H]1c1ccccc1N=[N+]=[N-] 0.807
O=C1OCCC=C[C@H]2OC34C=CCN(CCN5CCOCC5)C(=O)[C@H]3N(CCCO)C(=O)[C@@H]4C12 (stereo partly specified) -1.97
C=CCNC(=O)[C@@H]1[C@H]2C(=O)O[C@H](c3ccccc3)[C@H](c3ccccc3)N2[C@H](c2ccccc2OCCO)[C@@]12C(=O)N(C(=O)OCCOC)c1ccc(C#CCCO)cc12 1.31
C=CCC(OC(C)=O)[C@@H]1[C@@H](N(Cc2cccc3ccccc23)C(=O)c2cccc3ccccc23)c2cc(OCCCO)ccc2N1C(=O)Cc1ccc2ccccc2c1 (stereo partly specified) -0.859
C=C(COC)/C(=C/C[C@@H](OC(C)=O)c1ccccc1OCCO)c1cc(C(=O)OC)ccc1OC -0.16
COCC(=C=CC[C@@H](O)c1cccc(OCCO)c1)C[C@@H](O)COCc1ccccc1 -0.268
CCCCC=C[C@@H](NC(=O)c1ccc(C(F)(F)F)cc1)c1ccccc1 -1.37
COC(=O)[C@]1(CO)N=C(c2ccc(OCCCO)cc2)O[C@@H]1c1ccccc1CN=[N+]=[N-] -0.0289
COC(=O)[C@@]1(Cc2ccc(OC)cc2)[C@H]2c3cc(C(=O)N4CCCC4)n(CCc4ccc(OC)c(Br)c4)c3C[C@H]2CN1C(=O)c1ccccc1 0.0418
COCCOC(=O)N1C(=O)[C@@]2(c3cc(C#CCC(C(=O)OC)C(=O)OC)ccc31)[C@H](C(=O)N1CCc3cc(OC)c(OC)cc3C1)[C@H]1C(=O)O[C@H](c3ccccc3)[C@H](c3ccccc3)N1[C@@H]2c1ccc(O)cc1 0.862
CCC(CC)C(O)C1C=CC2C(=O)N(C)C(=O)C2N1N1CCCCC1 (stereo unspecified) -1.17
COc1cc2c(cc1O)C(c1ccc(CN3CCCC3)cc1)N(Cc1ccc([N+](=O)[O-])o1)CC2 (stereo unspecified) -2.56
COc1cc(OC)c(C(O)C2C=CC3C(=O)N(c4ccccc4)C(=O)C3N2Nc2ccccc2F)cc1Br (stereo unspecified) -4.43
NC(=O)N1C(=O)C2C(C1=O)C1C=C(CCCO)C2C(c2ccc(CN3CCCC3)cc2)N1Cc1cccc(OC(F)(F)F)c1 (stereo unspecified) -0.76
CC(C)C[C@H]1NC(=O)[C@@]23C(=O)N[C@@H](Cc4ccccc4)C2[C@H](C)[C@@]2(C)O[C@H]2C3/C=C/C/C=C\CNC(=O)[C@@H]2CCCN2C1=O (stereo partly specified) 1.29
COC(=O)[C@@]1(Cc2ccc(F)cc2)[C@H]2c3cc(C(=O)N(C)C)n(CCn4cc([N+](=O)[O-])nc4C)c3C[C@H]2CN1C(=O)c1ccccc1 -0.00316
C=CC[C@]1(C(=O)NCCCOC)N=C(c2ccc(OCCCO)cc2)O[C@H]1c1ccccc1 -0.164
COCCOC(=O)N1C(=O)[C@@]2(c3cc(C#CC4=CCCCC4)ccc31)[C@H](c1ccccc1OCCO)N1[C@H](c3ccccc3)[C@H](c3ccccc3)OC(=O)[C@H]1[C@@H]2C(N)=O 0.548
CC(C)C[C@@H]1NC(=O)[C@@]23C(=O)N[C@@H](Cc4ccccc4)C2[C@H](C)[C@@]2(C)O[C@H]2C3/C=C/C/C=C\CNC(=O)[C@@H](CC(C)C)NC1=O (stereo partly specified) 0.41
